# Results taken from PubChem BioAssay.
# Values joined by “and” are separate entries in the source; they are usually repeats but may differ in a detail not shown here. Identical values can stand only once. Active and inactive are the calls of the source. Unless noted, no stated cut-off is given here; in the data, active means inhibition above about 80%; inactive means the rest.
# Experiments:
# [1] = LFS_MB_P medulloblastoma growth inhibition, cell-based, chromothripsis tumors, cisplatin or BGB combos (AID 1671449); conditions: LFS_MB_P medulloblastoma cells;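 further: cells exposed for 96 hours; 0% = vehicle DMSO and 100% = killing by high DMSO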
# [2] = HDN33 neuroblastoma growth inhibition, cell-based, chromothripsis tumors, cisplatin or BGB combos (AID 1671450); conditions: HDN33 neuroblastoma cells, stronger effect = higher value;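 further: cells exposed to compound for four days; 0% = vehicle DMSO and 100% = cell killing by high DMSO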
# [3] = ICB984 medulloblastoma cell growth inhibition, synergistic combos for chromothripsis tumors, cisplatin or BGB combos (AID 1671451; call rule not given here;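 further: cells exposed for 96 hours before readout; 0% = vehicle DMSO and 100% = killing by high DMSO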); conditions: ICB984 medulloblastoma cells, drug combinations, stronger effect = higher value
# [4] = LFS_MB_1R medulloblastoma cell growth inhibition, synergistic combos for chromothripsis tumors, cisplatin or BGB combos (AID 1671452); conditions: LFS_MB_1R medulloblastoma cells, stronger effect = higher value;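 further: cells exposed for 96 hours before readout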
# [5] = HTB85 osteosarcoma cell growth inhibition, synergistic combos for chromothripsis tumors, BGB or cisplatin IC20 combos (AID 1671453); conditions: HTB85 osteosarcoma cells, drug combinations, stronger effect = higher value;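 further: cells exposed for 96 hours before readout; 0% = vehicle DMSO and 100% = high DMSO killing control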
# [6] = CRL2098 osteosarcoma cell growth inhibition, synergistic combos for chromothripsis tumors, BGB or cisplatin IC20 combos (AID 1671454); conditions: CRL2098 osteosarcoma cells, drug combinations, stronger effect = higher value;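 further: cells exposed for 96 h before readout; 0% = vehicle DMSO and 100% = killing by high DMSO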
# [7] = HD-MB03 medulloblastoma cell growth inhibition, synergistic combos for chromothripsis tumors, BGB or cisplatin IC20 combos (AID 1671455; in the data active means inhibition above about 83%;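 further: 0% = vehicle DMSO and 100% = high DMSO as cytotoxic control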); conditions: HD-MB03 medulloblastoma cells, stronger effect = higher value
# [8] = UWB1.289 ovarian carcinoma cell growth inhibition, synergistic combos for chromothripsis tumors, BGB or cisplatin combos (AID 1671456); conditions: UWB1.289 ovarian carcinoma cells, stronger effect = higher value;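 further: cells exposed to compound for four days; 0% = vehicle DMSO and 100% = killing by high DMSO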
# [9] = LFS_MB_2R medulloblastoma cell growth inhibition, synergistic combos for chromothripsis tumors, cisplatin combos (AID 1671457); conditions: LFS_MB_2R medulloblastoma cells, stronger effect = higher value;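 further: cells exposed to compound for four days before readout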
# [10] = MDA-MB-436 breast carcinoma cell growth inhibition, synergistic combos for chromothripsis tumors, BGB or cisplatin combos (AID 1671458; call rule not given here;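 further: cells exposed for 96 hours; 0% = vehicle DMSO and 100% = killing by high DMSO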); conditions: MDA-MB-436 breast carcinoma growth inhibition, drug combinations, stronger effect = higher value
# [11] = UWB1.289_BRCA1 ovarian cancer growth, cell-based, BGB or cisplatin combinations (AID 1671459); conditions: UWB1.289 BRCA1 ovarian carcinoma, drug combinations, stronger effect = higher value
# [12] = human astrocyte viability loss, single and combined drugs, cytotoxicity control for chromothriptic childhood tumor combination screen, cell-based, BGB or cisplatin IC20 combos (AID 1671460); conditions: Human astrocytes, drug combinations, stronger effect = higher value;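 further: cells exposed to compounds for 96 hours before viability readout; 0% = vehicle and 100% = killing control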
# [13] = growth inhibition of BT084 medulloblastoma cells, cell-based, ICGC_MB145, cisplatin and BGB IC40 combos (AID 1671461); conditions: drug combinations, stronger effect = higher value;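 further: cells exposed to drugs for 96 hours; 0% = vehicle DMSO and 100% = high DMSO full killing control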
# [14] = growth inhibition of RCMB18 medulloblastoma cells, cell-based, cisplatin and BGB IC40 combos (AID 1671462); conditions: stronger effect = higher value;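 further: cells exposed to compound for four days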
# [15] = growth inhibition of CRL1545 osteosarcoma cells, cell-based, cisplatin and BGB IC20 combos (AID 1671464); conditions: stronger effect = higher value;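 further: cells exposed to compound for 96 hours before readout; 0% = vehicle DMSO and 100% = high DMSO killing control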
# [16] = at 0.5 µM, stronger effect = higher value
# [17] = measured here: combination with BGB IC20, at 0.005 µM
# [18] = measured here: combination with BGB IC40, at 0.005 µM
# [19] = measured here: combination with BGB IC40, at 0.05 µM
# [20] = measured here: combination with cisplatin, at 0.5 µM, stronger effect = higher value
# [21] = measured here: combination with cisplatin, at 5 µM, stronger effect = higher value
# [22] = measured here: with BGB IC20 combination, at 0.5 µM
# [23] = measured here: with cisplatin IC20 combination, at 0.5 µM
# [24] = measured here: 5 uM single agent, at 5 µM
# [25] = measured here: combination with cisplatin, at 0.5 µM
# [26] = measured here: combination with cisplatin, at 5 µM
# [27] = measured here: with BGB IC20, at 0.5 µM
# [28] = measured here: with BGB IC20, at 5 µM
# [29] = measured here: with cisplatin IC20, at 0.5 µM
# [30] = measured here: with cisplatin IC20, at 5 µM
compound,measurement,setting,value
CCC(Sc1nnc2c3ccccc3n(CC)c2n1)C(=O)Nc1ccccc1OC (stereo not given),inhibition,[1]; [16],-17.9% (inactive)
same,inhibition,[1]; [17],-26%
same,inhibition,[1]; [18],87.7%
same,inhibition,[1]; [19],-14.4%
same,inhibition,[1]; [20],-20.5%
same,inhibition,[1]; [21],-38.2%
same,inhibition,"[2]; BGB combo, at 5 µM",-25%
same,inhibition,[2]; at 0.5 µM,-10.1% (inactive)
same,inhibition,"[2]; cisplatin combo, at 5 µM",7.7%
same,inhibition,[2]; [22],-15.6%
same,inhibition,[2]; [23],-11.8%
same,inhibition,"[2]; single agent, at 5 µM",1.35%
same,inhibition,"[3]; BGB IC20 combo, at 0.005 µM",-20.7%
same,inhibition,"[3]; BGB IC40 combo, at 0.005 µM",-12.8%
same,inhibition,"[3]; BGB IC40 combo, at 0.05 µM",-32.4%
same,inhibition,[3]; at 0.5 µM,-26.1% (inactive)
same,inhibition,"[3]; cisplatin combo, at 0.05 µM",-39.2%
same,inhibition,"[3]; cisplatin combo, at 0.5 µM",-34.7%
same,inhibition,"[3]; cisplatin combo, at 5 µM",-6.65%
same,inhibition,[3]; [24],-26%
same,inhibition,[4]; at 0.5 µM,-22.8% (inactive)
same,inhibition,[4]; [19],-32%
same,inhibition,[4]; [25],-18.6%
same,inhibition,[4]; [26],-34.1%
same,inhibition,[5]; at 0.5 µM,0.76% (inactive)
same,inhibition,[5]; [27],6.64%
same,inhibition,[5]; [28],-8.08%
same,inhibition,[5]; [29],-8.64%
same,inhibition,[5]; [30],-18%
same,inhibition,"[5]; single agent, at 5 µM",3.91%
same,inhibition,[6]; at 0.5 µM,-23.4% (inactive)
same,inhibition,"[6]; measured here: combination with BGB at IC20, at 0.5 µM",-38.3%
same,inhibition,"[6]; measured here: combination with cisplatin at IC20, at 0.5 µM",-32%
same,inhibition,[7]; at 0.5 µM,-13.9% (inactive)
same,inhibition,"[7]; measured here: combo with BGB at IC20, at 0.5 µM",-20.2%
same,inhibition,"[7]; measured here: combo with cisplatin at IC20, at 0.5 µM",-12.1%
same,inhibition,[8]; at 0.5 µM,1.85% (inactive)
same,inhibition,"[8]; measured here: inhibition with BGB combination, at 0.05 µM",-11.2%
same,inhibition,"[8]; measured here: inhibition with cisplatin combination, at 0.05 µM",-1.41%
same,inhibition,[9]; at 0.5 µM,-23.8% (inactive)
same,inhibition,[9]; [25],-34.2%
same,inhibition,[9]; [26],-45.7%
same,inhibition,[10]; at 0.5 µM,-18.3% (inactive)
same,inhibition,"[10]; measured here: BGB combination, at 0.5 µM",-16.3%
same,inhibition,"[10]; measured here: BGB combination, at 5 µM",-14.5%
same,inhibition,"[10]; measured here: cisplatin combination, at 0.5 µM",-37.5%
same,inhibition,"[10]; measured here: cisplatin combination, at 5 µM",-22%
same,inhibition,"[11]; BGB combination, concentration series, at 5 µM",-8.24%
same,inhibition,[11]; at 0.5 µM,0.44% (inactive)
same,inhibition,"[11]; cisplatin combination, concentration series, at 5 µM",11.1%
same,inhibition,[12]; at 0.5 µM,10.6% (inactive)
same,inhibition,"[12]; measured here: combo with BGB IC20, at 0.5 µM",14.7%
same,inhibition,"[12]; measured here: combo with cisplatin IC20, at 0.5 µM",10.3%
same,inhibition,[13]; at 0.5 µM,-2.76% (inactive)
same,inhibition,"[13]; cisplatin combination, at 0.5 µM",-8.44%
same,inhibition,"[13]; cisplatin combination, at 5 µM",-148%
same,inhibition,"[13]; measured here: BGB IC40 combination 0.05 uM, at 0.05 µM",-28.4%
same,inhibition,"[13]; single agent, at 5 µM",-15.3%
same,inhibition,[14]; at 0.5 µM,-9.8% (inactive)
same,inhibition,"[14]; cisplatin combo, at 5 µM",-1.17%
same,inhibition,"[14]; measured here: BGB IC40 combination, at 0.05 µM",-28%
same,inhibition,[14]; [25],-27.5%
same,inhibition,"[14]; single agent, at 5 µM",-2.94%
same,inhibition,[15]; at 0.5 µM,-6.26% (inactive)
same,inhibition,[15]; [22],3.68%
same,inhibition,[15]; [23],-13%
same,inhibition,"[15]; single agent, at 0.05 µM",-16.5%
same,inhibition,"[15]; single agent, at 5 µM",1.47%
CCc1c2c(nc3ccc(OC(=O)N4CCC(N5CCCCC5)CC4)cc13)-c1cc3c(c(=O)n1C2)COC(=O)C3(O)CC (stereo not given),inhibition,[1]; [19],-19.5% and -4.73% and -44.6%
same,inhibition,[13]; at 0.5 µM,-22.5% (inactive) and 1.41% (inactive) and -20.7% (inactive)
Cc1cc(C)cc(C(=O)NOCCCCCC(=O)NO)c1,inhibition,[1]; [16],-18.6% (inactive)
same,inhibition,[1]; [17],-25.1%
same,inhibition,[1]; [18],-71.8%
same,inhibition,[1]; [19],-38.3%
same,inhibition,[1]; [20],23.3%
same,inhibition,[1]; [21],101%
same,inhibition,"[2]; BGB combo, at 5 µM",98%
same,inhibition,[2]; at 0.5 µM,16.4% (inactive)
same,inhibition,"[2]; cisplatin combo, at 5 µM",99.6%
same,inhibition,[2]; [22],11.9%
same,inhibition,[2]; [23],14.2%
same,inhibition,"[2]; single agent, at 5 µM",99.6%
same,inhibition,"[3]; BGB IC20 combo, at 0.005 µM",3.29%
same,inhibition,"[3]; BGB IC40 combo, at 0.005 µM",-11.3%
same,inhibition,"[3]; BGB IC40 combo, at 0.05 µM",93.2%
same,inhibition,[3]; at 0.5 µM,-24.3% (inactive)
same,inhibition,"[3]; cisplatin combo, at 0.05 µM",93.4%
same,inhibition,"[3]; cisplatin combo, at 0.5 µM",-27.8%
same,inhibition,"[3]; cisplatin combo, at 5 µM",-32.7%
same,inhibition,[3]; [24],-20.9%
same,inhibition,[4]; at 0.5 µM,21.5% (inactive)
same,inhibition,[4]; [19],-19%
same,inhibition,[4]; [25],16.6%
same,inhibition,[4]; [26],97%
same,inhibition,[5]; at 0.5 µM,15.3% (inactive)
same,inhibition,[5]; [27],4.55%
same,inhibition,[5]; [28],96.8%
same,inhibition,[5]; [29],32.1%
same,inhibition,[5]; [30],99.4%
same,inhibition,"[5]; single agent, at 5 µM",98.4%
